# “And” between values parts separate entries of the source, which are not always exact repeats. Equal values may be shown once. Inconclusive results are not listed. The source made the active and inactive calls. The call rests on the fitted dose curve; in most records, active means well fitted activation curve with a large enough effect; inconclusive means small, poorly fitted or top-dose-only effect; inactive means no such curve, though single readings can be large or run the other way.
# Molecular target: Cellular tumor antigen p53 (Homo sapiens) (UniProt P04637)
# Sequence (P04637 whole entry, looked up): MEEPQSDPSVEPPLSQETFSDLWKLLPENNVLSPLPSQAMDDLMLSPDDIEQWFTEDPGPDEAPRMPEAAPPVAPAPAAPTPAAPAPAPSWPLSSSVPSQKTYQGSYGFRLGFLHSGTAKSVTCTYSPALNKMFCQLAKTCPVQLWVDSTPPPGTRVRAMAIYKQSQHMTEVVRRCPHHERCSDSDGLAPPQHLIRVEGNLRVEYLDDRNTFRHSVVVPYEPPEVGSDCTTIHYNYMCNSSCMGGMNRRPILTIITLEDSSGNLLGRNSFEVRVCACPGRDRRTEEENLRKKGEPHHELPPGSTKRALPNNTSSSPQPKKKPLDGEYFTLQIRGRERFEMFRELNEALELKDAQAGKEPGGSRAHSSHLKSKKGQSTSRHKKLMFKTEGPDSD
# Experiment: Primary qHTS for small molecule compounds that upregulate eGFP-tagged delta133p53alpha (in N-terminal) cells. (AID 2060322); further: nearly all actives have a fitted effect of over 75% in size;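 on activation: cells pre-induced with doxycycline then dosed without doxycycline; series mostly up to about 56 µM; 0% = DMSO vehicle and 100% = reference activator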
# Conditions: NCI-H358 eGFP-delta133p53alpha fluorescence, 24 h; activation: stronger effect = higher value
# How it was run: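 NCI-H358 cells pre-induced 24 h with 10 ng/ml doxycycline for eGFP-delta133p53alpha, plated dox-free and exposed 24 h at 37C to titrated compounds. Fixed, Hoechst-stained; gated GFP peak intensity by laser scanning cytometry, normalized to DMSO (0%) and 57.5 uM 5-azacytidine (100%).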
# Potency means the concentration at half of the fitted maximal effect.
Structure (SMILES),activation,Potency
N[C@H]1C(O)O[C@H](CO)[C@@H](O)[C@@H]1O (stereo not given in full),-0.837% (inactive),–
c1ccc2c(c1)CCc1ccccc1N2,10.7% (inactive),–
CC(O)CCCCn1c(=O)c2c(ncn2C)n(C)c1=O (stereo not given),-16.4% (inactive),–
CCC(=O)c1ccc(O)cc1,-10% (inactive),–
CC(C)=CCC1C(=O)N(c2ccccc2)N(c2ccccc2)C1=O,-15.3% (inactive),–
CN(C)[C@@H](CCOc1cccc2ccccc12)c1ccccc1,8.7% (inactive),–
CC(=Cc1ccccc1)C=C1SC(=S)N(CC(=O)O)C1=O,-1.94% (inactive),–
Nc1nc2ncc(CNc3ccc(C(=O)N[C@@H](CCC(=O)O)C(=O)O)cc3)nc2c(=O)[nH]1,-10% (inactive),–
O=C(OCC(O)CO)c1ccccc1Nc1ccnc2c(C(F)(F)F)cccc12 (stereo not given),-13.4% (inactive),–
C[C@@H]1CCN(C(=O)[C@H](CCCN=C(N)N)NS(=O)(=O)c2cccc3c2NC[C@H](C)C3)[C@@H](C(=O)O)C1,2.82% (inactive),–
Nc1ncnc2nc[nH]c12,18.4% (inactive),–
O=C(Cn1ccnc1[N+](=O)[O-])NCc1ccccc1,-10.9% (inactive),–
Oc1ccccc1C=NCc1ccccc1,-19.2% (inactive),–
OC[C@@H](O)[C@H](O)[C@H](O)[C@@H](O)CO,-3.35% (inactive) and 22.6% (inactive),–
CCCCOCCOC(=O)c1cccnc1,-10.7% (inactive),–
CCOC(=O)N1CCN([N+]([O-])=NOc2cc(ON=[N+]([O-])N3CCN(C(=O)OCC)CC3)c([N+](=O)[O-])cc2[N+](=O)[O-])CC1,5.87% (inactive),–
COc1ccccc1N1CCN(CCCCNC(=O)c2ccc(-c3ccc(C(C)=O)cc3)cc2)CC1,-10.9% (inactive),–
CN(C)c1ccc(C(=O)NCCCCCC(=O)NO)cc1,10.1% (inactive),–
NS(=O)(=O)c1cc(C(=O)NN2C[C@H]3[C@H]4CCC(C4)[C@H]3C2)ccc1Cl,0% (inactive),–
O=C(O)Cn1c(=O)n(Cc2ccc(Br)cc2F)c(=O)c2ccc(Cl)cc21,-5.08% (inactive),–

Structure (SMILES),activation,Potency
CC(=O)[C@@]1(O)CC[C@H]2[C@@H]3C[C@H](C)C4=CC(=O)C=C[C@]4(C)[C@@]3(F)[C@@H](O)C[C@@]21C,-11.7% (inactive),–
O=C(O)c1[nH]n(-c2ccc(S(=O)(=O)O)cc2)c(=O)c1N=Nc1ccc(S(=O)(=O)O)cc1,3.95% (inactive),–
O=C(CO)[C@@H](O)[C@H](O)[C@@H](O)CO,-15.9% (inactive),–
CCNC(=O)[C@H]1O[C@@H](n2cnc3c(N)nc(NCCc4ccc(CCC(=O)O)cc4)nc32)[C@H](O)[C@H]1O,29.2% (inactive),–
CCCCCCCC(=O)OCC(O)CO (stereo not given),-14.2% (inactive),–
CC(=O)c1ccc(O)c(C(N)=O)c1,-19.8% (inactive),–
CCN(CC)C(=O)C1CN2CCc3cc(OC)c(OC)cc3C2CC1OC(C)=O (stereo not given),-9.21% (inactive),–
CC1CCCCN1CCCOC(=O)c1ccc(OC2CCCCC2)cc1 (stereo not given),-7.53% (inactive),–
CN(C)CCOC1=Cc2ccccc2Sc2ccc(Cl)cc21,2.51% (inactive),–
COc1cc(-c2ccc(=O)[nH]n2)ccc1OC(F)F,2.51% (inactive),–
Cn1c([N+](=O)[O-])cnc1COC(N)=O,-9.6% (inactive),–
C/C(=C1\CCOC(=O)S1)N(C=O)Cc1cnc(C)nc1N,-5.86% (inactive),–
CCOC(=O)N[C@@H]1CC[C@@H]2[C@@H](C1)C[C@H]1C(=O)O[C@H](C)[C@H]1[C@@H]2C=Cc1ccc(-c2cccc(F)c2)cn1,8.14% (inactive),–
OCC(O)C(O)C(O)CO (stereo not given),28.5% (inactive),–
CCCCCCCCCCCCCCCC[N+](C)(C)CCN(Cc1ccc(OC)cc1)c1ncccn1,–,34.7 µM (active)
Cc1cccc(Nc2ccncc2S(=O)(=O)NC(=O)NC(C)C)c1,14.1% (inactive) and -1.67% (inactive),–
CNCC[C@@H](Oc1ccccc1C)c1ccccc1,-17.6% (inactive),–
CC1CCc2cc(F)cc3c(=O)c(C(=O)O)cn1c23 (stereo not given),23.2% (inactive),–
O=C(O)COC(=O)Cc1ccccc1Nc1c(Cl)cccc1Cl,5.08% (inactive),–
CCC(CC)(CC(=O)Nc1cccc(/C=C/c2nc(C3CCC3)cs2)c1)C(=O)O,24.3% (inactive),–
